# From PubChem BioAssay (NCATS)
# A number with no mark means an inactive call. The call rests on the fitted dose curve.
# Assay: qHTS drug screen for cell cycle checkpoint inhibitors in PARPi-resistant BRCA-mutant ovarian cancer cell lines. (AID 1963452)
# Settings: PEO1/OlaR viability, CellTiter-Glo luminescence, 96 h; stronger effect = lower value
# How it was run: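 PEO1, PEO4 and PEO1/OlaR ovarian cancer cells, 600 per well, exposed 96 h at 37C to a dilution series. Viability read by CellTiter-Glo luminescence, normalized to DMSO and empty wells; activity summarized as Z-AUC.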
row,Structure (SMILES),Z-AUC
1,NCCCC(N)(C(=O)O)C(F)F (stereo not drawn),0.209
2,CNC[C@H](O)c1cccc(O)c1,0.649
3,NC(=O)C1CCCc2c1[nH]c1ccc(Cl)cc21 (stereo not drawn),-0.722
4,COc1ccc(CC2=NN3C([C@@H](CCc4ccccc4)[C@@H](C)O)=NC(C)C3C(=O)N2)cc1OC (stereo partly drawn),-0.34
5,NC(=O)c1ccc(I)c([N+](=O)[O-])c1,1.56
6,Oc1cccc(-c2nc(N3CCOCC3)c3oc4ncccc4c3n2)c1,-0.82
7,CC(C)C[C@H](NC(=O)[C@@H](O)[C@H](N)Cc1ccccc1)C(=O)O,0.8
8,CCCCNc1cc(C(=O)O)cc(S(N)(=O)=O)c1Oc1ccccc1,-0.665
9,O=C1CCc2cc(OCCCCc3nnnn3C3CCCCC3)ccc2N1,-1.35
10,NCCc1ccc(O)c(O)c1,0.293
11,NC[C@H](O)c1ccc(O)c(O)c1,-0.408
12,CC(C)(C)OC(=O)CN(Cc1ccc(Cl)cc1)Cc1ccc([N+](=O)[O-])s1,0.709
13,Nc1nc2c(ncn2COCCO)c(=O)[nH]1,-0.761
14,OCCn1cc(-c2cnc3nnn(Cc4ccc5ncccc5c4)c3n2)cn1,-0.182
15,CC(C)(C)NCC(O)c1ccc(O)c(CO)c1 (stereo not drawn),0.197
16,CCc1ccc(CCOc2ccc(CC3SC(=O)NC3=O)cc2)nc1 (stereo not drawn),0.827
17,O=C(O)[C@@H](c1ccc(OCc2ccc3ccccc3n2)cc1)C1CCCC1,1.02
18,O=C(O)CCc1ccc(NCc2cccc(Oc3ccccc3)c2)cc1,1.62
